Mdm2 MdmX PPI: inhibitors of human Mdm2-MdmX association, primary screen, cell-based, luminescence, split luciferase, SaOS-2, uHTS | Protein Mdm4 (Homo sapiens) + E3 ubiquitin-protein ligase Mdm2 (Homo sapiens), … | SaOS-2 split-luciferase Mdm2/MdmX complementation | inhibition, % at 8 µM | hit rate 3% among 330,000;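 active = inhibition of at least 50% at 8 µM in the primary screen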
Shn3 inh set2: reduction of Shn3 3'UTR firefly luciferase signal, primary screen, Schnurri-3 inhibitor project, cell-based, Clone20 osteoblasts, set 2 | hit rate 0.52% among 360,000 | inhibition, % at 12.5 µM | Clone20 osteoblast Shn3 3'UTR firefly luciferase, 24 h;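 active = mean inhibition of at least 75% with every replicate also reaching 75%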
Jurkat NFkB inh: inhibitors of induced NF-kB luciferase reporter, primary screen, TCR NF-kB activation inhibitor project, cell-based, luminescence, uHTS. Jurkat, PMA/ionomycin-induced NF-kB luciferase reporter. inhibition, % at 4 µM. hit rate 0.53% among 330,000; in the data active = inhibition above about 50%
697 NFkB inh: inhibitors of PMA/ionomycin-induced NF-kB reporter, 697 cells, primary screen, B-cell NF-kB inhibitor project, cell-based, luminescence, uHTS. 697 B-cell NF-kB luciferase reporter, 16 h. inhibition, % at 4 µM. hit rate 0.33% among 330,000. AID 435022, 2010; in the data active = inhibition above about 35%
Gli-Sufu antag: Gli-Sufu pathway antagonists, primary screen, luciferase luminescence, Sufu-KO-LIGHT cells, uHTS | Sufu-KO-LIGHT fibroblasts, Gli luciferase reporter luminescence | inhibition, % at 5 µM | hit rate 0.74% among 340,000 | AID 588413, 2011;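 active = inhibition above about 55%, limit read from the data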
Mdm2 MdmX conf: Mdm2-MdmX complex disruptors, retested hits, confirmation, luminescence, single concentration | hit rate 55% among 10,000 | Mdm2-MdmX binding, luminescent assay | shares compounds with Mdm2 MdmX PPI | inhibition, % at 8 µM; in the data active = inhibition above about 40%
Full FLuc ctr: full-length luciferase signal inhibition, confirmation, counter-screen for Mdm2/MdmX interaction inhibitor project, cell-based, single concentration, SaOS-2; hit rate 77% among 6,200; shares compounds with Mdm2 MdmX PPI; SaOS-2 full-length luciferase counterscreen, luminescence; inhibition, % at 8 µM; AID 504607, 2011;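 active = mean inhibition at 8 µM reaching about 37%, which flags the compound as non-specific, limit read from the data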;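 note: p53-null SaOS-2 cells with luciferase driven by a doxycycline-inducible promoter; compound on cells about two nights before reading with doxycycline added after day one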
Hits are given with their value; 0 = inactive; - = no result shown. This is a sample that favours compounds with a hit; in the whole collection about 3.8% have one here.

SMILES	Mdm2 MdmX PPI	Shn3 inh set2	Jurkat NFkB inh	697 NFkB inh	Gli-Sufu antag	Mdm2 MdmX conf	others
COc1ccc(-n2cc(CN[C@H]3CCCCNC3=O)c(-c3cccc(F)c3)n2)cc1	0	0	0	0	0	-
O=C(Cc1c(F)cccc1Cl)NCC(=O)OCc1ccccc1	0	0	0	0	0	-
COc1ccc(NS(=O)(=O)c2cccc(C(=O)NNC(=O)c3ccc(O)c(Cl)c3)c2)cc1	0	0	0	0	0	-
Cc1ccc(-c2c3c(nc4sc(C(N)=O)c(N)c24)CCC3)cc1	56	0	0	0	0	55	Full FLuc ctr=47
O=C(CN(Cc1ccccc1)C(=O)CCl)c1cccc(Br)c1	100	0	0	0	0	80	Full FLuc ctr=60
O=C1/C(=C/c2ccc(Cl)cc2)SC(=S)N1CCC(=O)N1CCCCC1CCO (centres undefined)	0	0	0	0	0	-
COc1cc(NC(=O)CNC(=O)Cn2ccc3ccccc3c2=O)cc(OC)c1OC	0	0	0	0	0	-
Cc1cc2c([nH]c3ccccc32)c2c1OC(C)(C)C=C2	0	0	0	0	0	-
COc1ccc(NC(=O)N(C)C[C@H]2OCCCC[C@H](C)Oc3ccc(NS(=O)(=O)c4cn(C)cn4)cc3C(=O)N([C@H](C)CO)C[C@@H]2C)cc1	-	0	-	-	-	-
O=[N+]([O-])c1ccc(CN2CCCCCC2)cc1	0	0	0	0	0	-
COc1ccc(/C=C/C(O)=C2/C(=O)NC3(C)CC2c2ccccc2O3)c(OC)c1OC (centres undefined)	0	0	0	0	0	-
O=C1/C(=N\S(=O)(=O)c2cccs2)C([n+]2ccc(CCCc3ccccc3)cc2)=C([O-])c2ccccc21	83	-	0	0	0	52	Full FLuc ctr=41
Cc1nn(Cc2c(Cl)cccc2Cl)c(C)c1NC(=O)c1cn(-c2ccccc2)nc1-c1ccccc1	98	88	0	0	0	99	Full FLuc ctr=37
Cc1ccc(-c2nc3ccccc3s2)cc1NC(=S)NC(=O)c1cccc2ccccc12	98.7	0	0	0	0	0
O=C(Nc1ccc(N2CCN(Cc3ccccc3F)CC2)cc1)c1ccc([N+](=O)[O-])o1	81	0	0	0	0	69	Full FLuc ctr=0
O=Nc1c(O)n(Cc2c(Cl)cccc2Cl)c2ccccc12	52	0	0	0	0	0
COc1cc(OC)cc(C(=O)Nc2ccc3c(c2)CCCN3C(=O)c2cccs2)c1	78	0	0	0	0	60	Full FLuc ctr=86
CC(Cc1ccccc1)NC(=O)CCNNC(=O)c1ccncc1 (centres undefined)	-	0	-	-	-	-
COc1ccc(C(=O)NNC(=O)CSc2nnc(-c3cccnc3)n2C)cc1	0	0	0	0	0	-
O=C(Nc1ccc(Cl)cc1)/C(=C/c1cccc(O)c1)c1nc2ccccc2s1	100	93	0	0	0	100	Full FLuc ctr=51
Cc1ccnc(N2C(=O)CSC2c2ccc(Cl)cc2)c1 (centres undefined)	0	0	0	0	0	-
C[C@@H]1CN([C@@H](C)CO)S(=O)(=O)c2ccc(Br)cc2O[C@H]1CN(C)C(=O)Nc1ccc2c(c1)OCO2	-	0	-	-	-	-
Cc1cc(C)c(O)c(-c2cc(C(=O)Nc3ccc(S(=O)(=O)N4CCOCC4)cc3)[nH]n2)c1	69	91	0	0	0	43	Full FLuc ctr=40
S=C(Nc1ccc(Br)cc1Cl)N1CCCC1	0	0	0	0	0	-
O=c1c(O[C@@H]2O[C@H](CO)[C@@H](O)[C@H](O)[C@H]2O)c(-c2ccc(O)c(O)c2)oc2cc(O)cc(O)c12	52	-	0	0	-	0
O=S(=O)(c1ccc(Cl)cc1)c1cnc2ccccc2n1	53.1	0	0	0	0	0
O=C(Nc1ccccc1-c1nc2ccccc2s1)c1ccc(Br)o1	60	0	0	0	0	0
Cc1ccc(C(=O)NC(=C(Cl)Cl)S(=O)(=O)c2ccc(C)cc2)cc1	0	0	0	0	0	-
Cc1ccc(S(=O)(=O)N(C)C[C@@H]2Oc3ccc(NS(C)(=O)=O)cc3CC(=O)N([C@H](C)CO)C[C@@H]2C)cc1	0	0	0	0	0	-
Cc1ccc2nc(-c3ccc(NC(=O)C(C)N4C(=O)c5ccccc5C4=O)cc3)sc2c1 (centres undefined)	0	0	0	0	0	-

Compound activity: PubChem BioAssay, several laboratories
